The values that follow come from PubChem BioAssay (NCATS).

SMILES strings stand for the structures. Inconclusive results are not listed. A call without a number means that no potency is given here. Active and inactive are the calls of the source. The call rests on the fitted dose curve; in most records, active means well fitted inhibition curve with a large enough effect; inconclusive means small, poorly fitted or top-dose-only effect; inactive means no such curve, though single readings can be large or run the other way.

Sequence of Pyruvate kinase (Leishmania mexicana) (Q27686 2-499 E452W): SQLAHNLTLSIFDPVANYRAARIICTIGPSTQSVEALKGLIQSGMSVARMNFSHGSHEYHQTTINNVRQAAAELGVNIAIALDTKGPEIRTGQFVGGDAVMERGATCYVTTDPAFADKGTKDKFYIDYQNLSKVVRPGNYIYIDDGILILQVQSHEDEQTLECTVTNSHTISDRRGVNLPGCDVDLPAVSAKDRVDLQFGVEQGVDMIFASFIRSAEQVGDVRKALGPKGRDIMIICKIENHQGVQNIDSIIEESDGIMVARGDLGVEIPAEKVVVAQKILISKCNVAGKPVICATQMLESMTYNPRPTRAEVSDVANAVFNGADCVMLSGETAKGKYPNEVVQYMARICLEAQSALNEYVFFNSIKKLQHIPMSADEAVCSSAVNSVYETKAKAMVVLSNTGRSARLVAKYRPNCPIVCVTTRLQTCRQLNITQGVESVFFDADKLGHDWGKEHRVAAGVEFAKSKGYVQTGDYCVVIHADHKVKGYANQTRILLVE

For the first assay, the target named is Muscarinic acetylcholine receptor M1 (Rattus norvegicus) (UniProt P08482). The assay is described as follows: qHTS Assay for Antagonists of Acetylcholine Muscarinic M1 Receptor: Kinetic Measurement of Intracellular Calcium Response (AID 943). Further: nearly all actives have a fitted effect of over 75% in size. Further: potency means the concentration at half of the fitted maximal effect. The following applies: M1-expressing cells, kinetic intracellular calcium fluorescence; series mostly up to 35.3 µM. Put shortly: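 Quantitative HTS in CHO-M1 (rat receptor) cells: 10 min compound exposure ahead of 100 nM carbachol, Fluo-4 fluorescence followed 4 min, value expressed as peak-to-basal ratio.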
Sequence of Muscarinic acetylcholine receptor M1 (Rattus norvegicus) (P08482 whole entry, looked up): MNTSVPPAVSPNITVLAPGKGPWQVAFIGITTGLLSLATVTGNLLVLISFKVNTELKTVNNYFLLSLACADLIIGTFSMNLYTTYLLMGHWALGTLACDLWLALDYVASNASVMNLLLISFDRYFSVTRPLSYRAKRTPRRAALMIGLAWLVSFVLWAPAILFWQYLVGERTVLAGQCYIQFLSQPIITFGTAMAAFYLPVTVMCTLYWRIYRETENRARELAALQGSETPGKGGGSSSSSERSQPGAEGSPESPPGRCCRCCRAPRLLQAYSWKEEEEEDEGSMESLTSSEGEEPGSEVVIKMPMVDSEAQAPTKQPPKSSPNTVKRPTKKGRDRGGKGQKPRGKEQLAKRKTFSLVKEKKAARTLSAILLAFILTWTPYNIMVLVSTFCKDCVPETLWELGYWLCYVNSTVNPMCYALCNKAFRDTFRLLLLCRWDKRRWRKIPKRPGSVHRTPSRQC
As for `CCCN(CCC)CCc1cccc2c1CC(=O)N2`, the Potency was 17800 nM (active).
On the same count and under the same terms, with `CCCC(C(=O)OCCN(CC)CC)(c1ccccc1)c1ccccc1` the figure was 447 nM (active); with `O=C(O)CCCCCCCC(=O)O`, “inactive”.
The same measure, in the same setting: as for `CC(C)[N+](C)(CCOC(=O)C1c2ccccc2Oc2ccccc21)C(C)C`, the figure is 11.2 nM (active); as for `CCN(CC)CCNC(=O)c1ccc(NC(C)=O)cc1`, “inactive”; as for `CN(C)CCCN1c2ccccc2Sc2ccc(C(F)(F)F)cc21`, 158 nM (active).

The target is the same in the next assay. The assay is described as follows: qHTS Assay for Antagonists of Acetylcholine Muscarinic M1 Receptor: Measurement of IP-One Response (AID 944). Further: nearly all actives have a fitted effect of over 75% in size. Further: potency means the concentration at half of the fitted maximal effect. The following applies: CHO-M1 cells, IP-One HTRF, antagonist mode; series mostly up to 46.1 µM. In outline:
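Antagonism was measured as loss of carbachol-driven (EC80) IP1 accumulation in CHO cells carrying rat M1, using a homogeneous IP-One TR-FRET kit read at 620 and 665 nm.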
Regarding `Cc1ccc(S(=O)(=O)NC(=O)NN2CCCCCC2)cc1`, the Potency result was “inactive”.
With `CCCC(C(=O)OCCN(CC)CC)(c1ccccc1)c1ccccc1`, the Potency was 11200 nM (active).
As for `CCn1cc(C(=O)O)c(=O)c2cc3c(cc21)OCO3`, the Potency result was “inactive”.
Turning to `COc1cc(Cc2cnc(N)nc2N)cc(OC)c1OC`, the Potency entry is “inactive”.
Take `FC(F)(F)c1ccccc1-n1ccnc1`: the Potency entry was “inactive”.
Take `O=C(O)CCCCCCCC(=O)O`: the Potency entry was “inactive”.
On to `Nc1nc(N)c2nc(-c3ccccc3)c(N)nc2n1`, for which the Potency result was “inactive”.
For the molecule `Nc1ncn([C@@H]2O[C@H](CO)[C@@H](O)[C@H]2O)c(=O)n1`, the Potency entry was “inactive”.
Take `CN/C(=C\[N+](=O)[O-])NCCSCc1ccc(CN(C)C)o1`: the Potency result was “inactive”.
Regarding `CC(C)[N+](C)(CCOC(=O)C1c2ccccc2Oc2ccccc21)C(C)C`, the Potency is 1 nM (active).
As for `CN(C)CCCN1c2ccccc2Sc2ccc(C(F)(F)F)cc21`, the Potency is 1000 nM (active).

For a further assay, the target named is Pyruvate kinase (Leishmania mexicana) (UniProt Q27686). The assay is described as follows: qHTS Validation Assay for Inhibitors of Leishmania Mexicana Pyruvate Kinase (AID 945). The following applies: purified L. mexicana pyruvate kinase, enzyme activity, E451W mutant enzyme; series mostly up to 57.5 µM. Put shortly:
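The enzyme is a highly purified E451W mutant of LmPYK used at 0.2 nM. It converts 0.5 mM PEP and 0.1 mM ADP over 1 h at room temperature; product ATP is quantified by luciferase luminescence relative to DMSO controls.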
In the case of `CN(C)CCN(Cc1cccs1)c1ccccn1`, the Potency result was “inactive”.
Regarding `CCCN(CCC)CCc1cccc2c1CC(=O)N2`, the Potency entry was “inactive”.
Same read-out and setting: as for `Cc1ccc(S(=O)(=O)NC(=O)NN2CCCCCC2)cc1`, the entry is “inactive”; as for `CCCC(C(=O)OCCN(CC)CC)(c1ccccc1)c1ccccc1`, “inactive”; as for `CCCCNc1ccc(C(=O)OCCN(C)C)cc1`, “inactive”.
Consider `CC(C)NNC(=O)c1ccncc1`, for which the Potency entry was “inactive”.
Still for that read-out and setting: with `CCn1cc(C(=O)O)c(=O)c2cc3c(cc21)OCO3` the entry was “inactive”.
With `COc1cc(Cc2cnc(N)nc2N)cc(OC)c1OC`, the Potency result was “inactive”.
The same measure, in the same setting: with `CN1CCN(CC(=O)N2c3ccccc3C(=O)Nc3cccnc32)CC1` the entry was “inactive”; with `CN(C)C(=O)Oc1ccc[n+](C)c1`, “inactive”.
Consider `CCn1nc(C(=O)O)c(=O)c2cc3c(cc21)OCO3`, for which the Potency entry is “inactive”.
`CNCCCN1c2ccccc2CCc2ccccc21`: the Potency entry is “inactive”.
`FC(F)(F)c1ccccc1-n1ccnc1`: the Potency entry is “inactive”.
Still for that read-out and setting: with `C[C@H](CS)C(=O)N1CCC[C@H]1C(=O)O` the entry was “inactive”.
For `O=C(O)CCCCCCCC(=O)O`, the Potency entry is “inactive”.
Consider `Nc1ncn([C@@H]2O[C@H](CO)[C@@H](O)[C@H]2O)c(=O)n1`, for which the Potency entry was “inactive”.
Turning to `CCN(CC)CCOCCOC(=O)C1(c2ccccc2)CCCC1`, the Potency entry was “inactive”.
In the case of `CN/C(=C\[N+](=O)[O-])NCCSCc1ccc(CN(C)C)o1`, the Potency entry was “inactive”.
As to `CC(C)[N+](C)(CCOC(=O)C1c2ccccc2Oc2ccccc21)C(C)C`, the Potency result is “inactive”.
Turning to `COc1ccc(CN(CCN(C)C)c2ccccn2)cc1`, the Potency result was “inactive”.
Regarding `CCN(CC)CCNC(=O)c1ccc(NC(C)=O)cc1`, the Potency entry is “inactive”.
Same read-out and setting: with `Cc1ccc(Cl)c(Nc2ccccc2C(=O)O)c1Cl` the entry was “inactive”.
In the case of `CN(C)CCCN1c2ccccc2Sc2ccc(C(F)(F)F)cc21`, the Potency entry is “inactive”.
As for `C#CCN(C)CCCOc1ccc(Cl)cc1Cl`, the Potency entry was “inactive”.
